Screening data: PubChem BioAssay, The Scripps Research Institute Molecular Screening Center
CHRM1 antagonist: blocks human M1 muscarinic receptor; P11229; CHO-K1 hM1, Fluo-8 calcium fluorescence, ACh EC80 antagonist; inhibition, % at 3 µM; hit rate 1.3% among 360,000; AID 588852;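 active = percent inhibition above its own plate's cutoff, namely the mean of that plate's compound wells plus 3 SD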;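 note: peak over basal fluorescence ratio during 140 s after agonist addition; 0% = ACh EC80 plus DMSO and 100% = DMSO alone without agonist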
Target sequence (P11229 whole entry, looked up): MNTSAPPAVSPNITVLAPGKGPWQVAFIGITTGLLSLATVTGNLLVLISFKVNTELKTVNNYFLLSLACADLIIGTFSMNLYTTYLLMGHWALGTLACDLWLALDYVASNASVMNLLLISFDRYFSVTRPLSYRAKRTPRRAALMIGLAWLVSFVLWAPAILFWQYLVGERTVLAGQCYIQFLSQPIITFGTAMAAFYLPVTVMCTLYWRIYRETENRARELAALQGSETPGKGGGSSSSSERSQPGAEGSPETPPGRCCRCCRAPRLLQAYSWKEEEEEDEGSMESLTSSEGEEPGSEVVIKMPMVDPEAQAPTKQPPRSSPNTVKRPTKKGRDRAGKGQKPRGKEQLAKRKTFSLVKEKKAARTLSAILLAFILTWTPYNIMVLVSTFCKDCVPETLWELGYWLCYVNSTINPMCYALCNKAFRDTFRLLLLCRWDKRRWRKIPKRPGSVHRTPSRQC
CHO-K1 Ca antag: nonselective inhibitor or artifact in parental CHO-K1 cells | ATP-induced calcium, Fluo-8 fluorescence | inhibition, % at 3 µM | hit rate 0.6% among 360,000 | AID 602250;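 active = inhibition above a per-plate cutoff, the plate's mean sample inhibition plus 3 SD, cut at about 24% in these data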;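 note: 0% = DMSO plus EC80 ATP and 100% = DMSO alone without ATP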
M1 ag: human M1 muscarinic receptor agonism; activation, % at 3 µM; CHO-K1 hM1, Fluo-8 calcium fluorescence, agonist mode; 0% DMSO, 100% acetylcholine EC100; P11229; hit rate 0.33% among 360,000;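 active = activation above the run's mean compound activation plus 3 SD, cut at about 16% in these data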;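 note: peak over basal fluorescence ratio within a 140 s kinetic read after compound addition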
CHRM1 PAM: potentiates human M1 receptor response to acetylcholine | activation, % at 3 µM | CHO-K1 hM1, Fluo-8 calcium fluorescence, ACh EC20; 0% = ACh EC20, 100% = maximal ACh | hit rate 0.088% among 360,000; in the data active = activation above about 19%, passing the limit was not always enough
M1 ag parental: M1 agonist counterscreen hit in parental CHO-K1 cells; activation, % at 3 µM; hit rate 0.48% among 360,000; Fluo-8 calcium fluorescence; scaled to maximal ATP response, vehicle zero; in the data active = activation above about 15%;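 note: untransfected CHO-K1 host cells lacking M1 receptor as counterscreen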
CHO-K1 Ca PAM: counter-screen for M1 PAMs: effect in parental CHO-K1 cells. hit rate 0.02% among 360,000. ATP EC20, Fluo-8 calcium fluorescence; 0% at ATP EC20, 100% at ATP max. activation, % at 3 µM;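 active = activation above the run cutoff, the mean activation of all test compounds plus 3 SD, cut at about 40% in these data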;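 note: peak over basal fluorescence ratio in a 140 s read after ATP addition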
* marks the source's active call; other numbers are inactive results. An excerpt weighted towards active compounds, which were near 2.3% of everything screened.

What do the screens show for `CCCCNC(=O)C1CCN(Cc2ccc(OCc3ccccc3)c(OC)c2)CC1`?
CHRM1 antagonist: -3.9; CHO-K1 Ca antag: -5.4; M1 ag: -9.5; CHRM1 PAM: 9.1; M1 ag parental: -0.1; CHO-K1 Ca PAM: 5.5

Results for Cc1ccc[n+](CC(=O)c2cc3ccccc3oc2=O)c1 ?
CHRM1 antagonist: 90.4*; CHO-K1 Ca antag: -15.6; M1 ag: -10.9; CHRM1 PAM: -35.1; M1 ag parental: 1.9; CHO-K1 Ca PAM: 21.4

What do the screens show for `OC(CCN1CCCCC1)(c1ccccc1)c1ccccc1`?
CHRM1 antagonist: 99.5*; CHO-K1 Ca antag: 0.4; M1 ag: -7.2; CHRM1 PAM: -26.6; M1 ag parental: 0.3; CHO-K1 Ca PAM: -5.9

What do the screens show for `CCCCN(C)CCCNC(=O)c1ccc2c(c1)N(CC)C(=O)c1ccccc1S2=O` (stereo not drawn)?
CHRM1 antagonist: 46.9*; CHO-K1 Ca antag: -8.2; M1 ag: -9.5; CHRM1 PAM: -23.9; M1 ag parental: 0.3; CHO-K1 Ca PAM: -8.6

Results for CC(=O)c1ccc(N2CCN(C(=S)Nc3ccc(Oc4ccccc4)cc3)CC2)cc1 ?
CHRM1 antagonist: 35.0*; CHO-K1 Ca antag: 21.2; M1 ag: -2.4; CHRM1 PAM: -6.7; M1 ag parental: 11.6; CHO-K1 Ca PAM: -13.7

Results for CCSc1nc2nccnc2c(=O)[nH]1 ?
CHRM1 antagonist: -8.6; CHO-K1 Ca antag: -4.1; M1 ag: -0.9; CHRM1 PAM: 2.8; M1 ag parental: 0.0; CHO-K1 Ca PAM: 8.7

How did COc1ccc(C(C2C(=O)CC(C)(C)CC2=O)C2C(=O)CC(C)(C)CC2=O)cc1 do in these assays?
CHRM1 antagonist: -0.9; CHO-K1 Ca antag: 8.8; M1 ag: -0.1; CHRM1 PAM: 9.0; M1 ag parental: 19.3*; CHO-K1 Ca PAM: 12.3

What do the screens show for `CCOC(=O)[C@H]1[C@H]2COc3ccc(Cl)cc3[C@@H]2N2C(=O)c3ccc(Cl)cc3NC(=O)[C@@]12C`?
CHRM1 antagonist: -2.3; CHO-K1 Ca antag: -4.9; M1 ag: -0.7; CHRM1 PAM: 3.5; M1 ag parental: -0.7; CHO-K1 Ca PAM: 5.9

Results for Cc1ccc(OCC(=O)N2CCCCC2)c(Br)c1 ?
CHRM1 antagonist: -23.0; CHO-K1 Ca antag: -16.0; M1 ag: -1.0; CHRM1 PAM: 27.3*; M1 ag parental: 0.0; CHO-K1 Ca PAM: 6.8

Results for COc1ccccc1NC(=O)C(=O)NCc1ccncc1 ?
CHRM1 antagonist: 2.4; CHO-K1 Ca antag: 25.3*; M1 ag: -2.4; CHRM1 PAM: 9.8; M1 ag parental: -0.2; CHO-K1 Ca PAM: -13.7

How did CC1CCCCN1C(=O)CSc1nc(C2CC2)nc2ccccc12 (stereo not drawn) do in these assays?
CHRM1 antagonist: -9.5; CHO-K1 Ca antag: -14.3; M1 ag: -0.4; CHRM1 PAM: 4.8; M1 ag parental: 5.2; CHO-K1 Ca PAM: 3.6

What do the screens show for `Cc1ccnc(NC(=O)c2cccc(S(=O)(=O)N3CCCc4ccccc43)c2)c1`?
CHRM1 antagonist: -1.6; CHO-K1 Ca antag: -7.7; M1 ag: -5.6; CHRM1 PAM: -2.3; M1 ag parental: 0.2; CHO-K1 Ca PAM: 0.1

What do the screens show for `COc1ccc(C2CC(c3cccs3)=NN2C(=O)CSc2nncn2C)cc1OC` (stereo not drawn)?
CHRM1 antagonist: -15.2; CHO-K1 Ca antag: -12.7; M1 ag: -5.7; CHRM1 PAM: 9.2; M1 ag parental: -0.4; CHO-K1 Ca PAM: 1.4

How did O=C(Cc1ccccc1)Nc1ccc(NC(=O)c2ccco2)nc1 do in these assays?
CHRM1 antagonist: -8.6; CHO-K1 Ca antag: 24.9*; M1 ag: 0.2; CHRM1 PAM: 13.9; M1 ag parental: -0.1; CHO-K1 Ca PAM: -4.1

Results for Cc1cc(C)cc(OCCNC(=O)c2ccc(Br)cc2)c1 ?
CHRM1 antagonist: -2.1; CHO-K1 Ca antag: 1.2; M1 ag: 0.0; CHRM1 PAM: 9.6; M1 ag parental: 0.3; CHO-K1 Ca PAM: -10.1

Results for CC(C)c1ccc2oc(-c3cc(N)ccc3O)nc2c1 ?
CHRM1 antagonist: 8.9; CHO-K1 Ca antag: 24.0*; M1 ag: -2.2; CHRM1 PAM: -5.5; M1 ag parental: 0.1; CHO-K1 Ca PAM: -5.7

Results for C=CCn1c(C)c(C(C)=O)c(N2CCN(C(c3ccccc3)c3ccccc3)CC2)nc1=S ?
CHRM1 antagonist: 35.3*; CHO-K1 Ca antag: -9.4; M1 ag: -2.9; CHRM1 PAM: -15.2; M1 ag parental: 3.5; CHO-K1 Ca PAM: 11.0

How did CC(C)Oc1ccc(CN2CCC2(C)C(=O)Nc2ccc3c(c2)OCO3)cc1 (stereo not drawn) do in these assays?
CHRM1 antagonist: 16.6; CHO-K1 Ca antag: -5.7; M1 ag: -4.4; CHRM1 PAM: -13.5; M1 ag parental: 0.0; CHO-K1 Ca PAM: 21.1

How did CN(c1cccc(Cl)c1)S(=O)(=O)c1cccc(C(=O)NN2CCOCC2)c1 do in these assays?
CHRM1 antagonist: -0.5; CHO-K1 Ca antag: -7.5; M1 ag: -1.2; CHRM1 PAM: 1.9; M1 ag parental: 0.7; CHO-K1 Ca PAM: 11.0

Results for COc1ccc2cc(C(=O)N3CCC(Cc4ccccc4)CC3)[nH]c2c1 ?
CHRM1 antagonist: -11.8; CHO-K1 Ca antag: -12.2; M1 ag: -4.4; CHRM1 PAM: 7.0; M1 ag parental: 0.4; CHO-K1 Ca PAM: 17.0

What do the screens show for `C[C@H](CO)N1C[C@H](C)[C@@H](CN(C)Cc2ccccc2)Oc2c(NC(=O)c3ccncc3)cccc2C1=O`?
CHRM1 antagonist: -3.6; CHO-K1 Ca antag: -9.6; M1 ag: -6.1; CHRM1 PAM: 2.0; M1 ag parental: 0.6; CHO-K1 Ca PAM: -5.8

How did Nc1nc(Nc2ccccc2)nc(NCc2ccccc2)c1[N+](=O)[O-] do in these assays?
CHRM1 antagonist: -5.0; CHO-K1 Ca antag: -0.9; M1 ag: -3.2; CHRM1 PAM: 3.4; M1 ag parental: 20.0*; CHO-K1 Ca PAM: 14.9

How did Cc1nnsc1SCCNC(=O)Nc1ccc(Cl)cc1 do in these assays?
CHRM1 antagonist: 36.6*; CHO-K1 Ca antag: 18.4; M1 ag: 2.9; CHRM1 PAM: -13.2; M1 ag parental: 14.5; CHO-K1 Ca PAM: -15.2

What do the screens show for `CCc1ccc(NC(=O)c2cc(S(=O)(=O)N3CCCC3)c[nH]2)cc1`?
CHRM1 antagonist: 4.0; CHO-K1 Ca antag: 17.8; M1 ag: -9.1; CHRM1 PAM: -12.5; M1 ag parental: 2.0; CHO-K1 Ca PAM: 13.2

How did O=C(CN1C(=O)NC2(CCCC2)C1=O)Nc1ccccc1N1CCCC1 do in these assays?
CHRM1 antagonist: -15.2; CHO-K1 Ca antag: -13.1; M1 ag: -1.5; CHRM1 PAM: 11.9; M1 ag parental: 2.1; CHO-K1 Ca PAM: 14.2

Results for CC1CCN(C(=O)CN(CCc2ccccc2)S(C)(=O)=O)CC1 ?
CHRM1 antagonist: -8.0; CHO-K1 Ca antag: 4.1; M1 ag: -6.1; CHRM1 PAM: 8.8; M1 ag parental: 0.1; CHO-K1 Ca PAM: -6.4
